Measured values published in PubChem BioAssay AID1159580 (chemical genetic matrix, 2015).
“And” between values parts separate entries of the source, which are not always exact repeats. Equal values may be shown once. The campaign covered roughly 5,500 compounds. About 2,000 (36%) were called active. Another 18% or so got no clear call; they are omitted. Rule as the data show it: active = normalized growth mostly below about 0.91 (no sharp cut-off); inconclusive = no clear call, values can overlap the other calls; inactive = mostly above about 0.92. The list shows a part of the results.

Experiment: chemical genetic growth profiling, strain panel (AID 1159580);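 also: tested at 20 µM; growth read once vehicle control cultures reached saturation at 30 °C; 1 = growth at the plate median or of vehicle wells; lower values mean less growth of the strain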
Details: S. cerevisiae deletion strains, growth OD

Measured: normalized growth

CC(C(=O)O)c1ccc2c(c1)[nH]c1ccc(Cl)cc12 (configuration not stated)
1 (inactive) and 0.303 (active): locus YHR030C, strain SLT2, stronger effect = lower value
inactive: locus YAL013W, strain DEP1, stronger effect = lower value 1.02 | locus YAL021C, strain ccr4, stronger effect = lower value 0.949 | locus YAL026C, strain drs2, stronger effect = lower value 0.953 | locus YAL030W, strain snc1, stronger effect = lower value 0.979 | locus YBL061C, strain skt5, stronger effect = lower value 0.955 | locus YBR009C, strain hhf1, stronger effect = lower value 0.979 | locus YBR021W, strain FUR4, stronger effect = lower value 1 | locus YBR023C, strain chs3, stronger effect = lower value 0.973 | locus YBR171W, strain sec66, stronger effect = lower value 0.981 | locus YBR229C, strain ROT2, stronger effect = lower value 1.01 | locus YBR231C, strain swc5, stronger effect = lower value 0.981 | locus YBR279W, strain paf1, stronger effect = lower value 0.957 | locus YCL011C, strain gbp2, stronger effect = lower value 1 | locus YCL016C, strain dcc1, stronger effect = lower value 0.951 | locus YCL029C, strain bik1, stronger effect = lower value 0.982 | locus YCL061C, strain MRC1, stronger effect = lower value 0.978 | locus YCL069W, strain vba3, stronger effect = lower value 1.01 | locus YCR088W, strain abp1, stronger effect = lower value 0.973 | locus YDL005C, strain med2, stronger effect = lower value 0.975 | locus YDL035C, strain GPR1, stronger effect = lower value 1 | locus YDL040C, strain nat1, stronger effect = lower value 0.978 | locus YDL074C, strain BRE1, stronger effect = lower value 1.03 | locus YDL101C, strain DUN1, stronger effect = lower value 1.02 | locus YDL134C, strain PPH21, stronger effect = lower value 1.01 | locus YDL185W, strain tfp1, stronger effect = lower value 0.948 | locus YDL192W, strain arf1, stronger effect = lower value 0.954 | locus YDR001C, strain nth1, stronger effect = lower value 0.996 | locus YDR069C, strain doa4, stronger effect = lower value 0.984 | locus YDR101C, strain arx1, stronger effect = lower value 0.972 | locus YDR137W, strain rgp1, stronger effect = lower value 0.945 | locus YDR150W, strain NUM1, stronger effect = lower value 1.02 | locus YDR159W, strain sac3, stronger effect = lower value 0.895 | locus YDR162C, strain NBP2, stronger effect = lower value 1.02 | locus YDR195W, strain ref2 1.01 | locus YDR297W, strain sur2, stronger effect = lower value 0.983 | locus YDR318W, strain mcm21, stronger effect = lower value 0.972 | locus YDR334W, strain swr1, stronger effect = lower value 0.994 | locus YDR335W, strain msn5, stronger effect = lower value 0.984 | locus YDR388W, stronger effect = lower value 0.978 | locus YDR392W, strain spt3, stronger effect = lower value 0.832 | locus YDR502C, strain sam2, stronger effect = lower value 0.999 | locus YEL003W, strain gim4, stronger effect = lower value 0.996 | locus YEL037C, strain rad23, stronger effect = lower value 0.99 | locus YEL061C, strain CIN8 (second series), stronger effect = lower value 0.975 | locus YEL061C, strain CIN8, stronger effect = lower value 1 | locus YER015W, strain faa2, stronger effect = lower value 1 | locus YER016W, strain bim1, stronger effect = lower value 0.978 | locus YER110C, stronger effect = lower value 0.971 | locus YER111C, strain swi4, stronger effect = lower value 0.99 | locus YER155C, strain BEM2 (second series), stronger effect = lower value 0.952 | locus YER155C, strain BEM2, stronger effect = lower value 0.997 | locus YER167W, strain BCK2, stronger effect = lower value 1 | locus YFR010W, strain ubp6, stronger effect = lower value 0.999 | locus YGL078C, strain dbp3, stronger effect = lower value 0.988 | locus YGL086W, strain mad1, stronger effect = lower value 0.983 | locus YGL167C, strain pmr1, stronger effect = lower value 1 | locus YGL173C, strain kem1, stronger effect = lower value 0.961 | locus YGL227W, strain vid30, stronger effect = lower value 1 | locus YGL240W, strain doc1, stronger effect = lower value 0.92 | locus YGL248W, strain PDE1, stronger effect = lower value 1.01 | locus YGL253W, strain hxk2, stronger effect = lower value 0.968 | locus YGR078C, strain PAC10, stronger effect = lower value 1.02 | locus YGR135W, strain pre9, stronger effect = lower value 0.995 | locus YGR229C, strain SMI1, stronger effect = lower value 1.04 | locus YGR252W, strain gcn5, stronger effect = lower value 0.885 | locus YHR013C, strain ard1, stronger effect = lower value 0.96 | locus YHR027C, strain rpn1, stronger effect = lower value 0.991 | locus YHR079C, strain IRE1 (second series), stronger effect = lower value 0.976 | locus YHR094C, strain hxt1, stronger effect = lower value 0.987 | locus YHR129C, strain ARP1, stronger effect = lower value 1 | locus YHR142W, strain chs7, stronger effect = lower value 0.971 | locus YHR200W, strain rpn10, stronger effect = lower value 0.98 | locus YIL066C, strain RNR3, stronger effect = lower value 0.994 | locus YIL073C, strain SPO22, stronger effect = lower value 0.971 | locus YIR030C, strain dcg1, stronger effect = lower value 0.992 | locus YJL092W, strain hpr5, stronger effect = lower value 0.982 | locus YJL095W, strain BCK1 (second series), stronger effect = lower value 0.988 | locus YJL115W, strain asf1, stronger effect = lower value 0.985 | locus YJL129C, strain trk1, stronger effect = lower value 0.912 | locus YJL134W, strain LCB3, stronger effect = lower value 1.01 | locus YJL154C, strain vps35, stronger effect = lower value 0.99 | locus YJL164C, strain tpk1, stronger effect = lower value 0.982 | locus YJL166W, strain qcr8, stronger effect = lower value 1 | locus YJL168C, strain set2, stronger effect = lower value 0.983 | locus YJL187C, strain SWE1 (second series), stronger effect = lower value 1.01 | locus YJL187C, strain SWE1, stronger effect = lower value 0.97 | locus YJR043C, strain POL32, stronger effect = lower value 1.01
active: locus YHR079C, strain IRE1, stronger effect = lower value 0.369 | locus YIL125W, strain kgd1, stronger effect = lower value 0.929 | locus YJR066W, strain TOR1, stronger effect = lower value 0.492
1 (inactive) and 0.272 (active): locus YJL095W, strain BCK1, stronger effect = lower value
